What was measured:
Assay in all cases: PBM binding z-score (relative to random genomic background probes); higher = stronger binding; sequences stand for … in GC…GCGATTGACAGCGTAGAATGAAGG
[1] = test system: FXR:RXRa (NR concentration 270 nM, RXRa partner concentration 90 nM)
Summary of the method: (§1)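 Antibodies against each partner of ligand-free nuclear receptor dimers (one per run) detected binding on custom Agilent 4×180K protein-binding microarrays after 1 h incubation. The double-stranded probes had 34-nt variable regions carrying direct-repeat seeds, single-nucleotide variants, half-site ablations and random human genomic background sequences. Binding z-scores, from regression-normalized fluorescence, use the random background probes as reference.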

[2] = test system: LXRa:RXRa (NR concentration 270 nM, RXRa partner concentration 90 nM)
Summary of the method: as §1

[3] = test system: LXRa homodimer (NR concentration 270 nM)
Summary of the method: as §1

[4] = test system: LXRb:RXRa (NR concentration 270 nM, RXRa partner concentration 90 nM)
Summary of the method: as §1

[5] = test system: LXRb homodimer (NR concentration 270 nM)
Summary of the method: as §1

[6] = test system: PPARa:RXRa (NR concentration 270 nM, RXRa partner concentration 90 nM)
Summary of the method: as §1

[7] = test system: PPARg:RXRa (NR concentration 180 nM, RXRa partner concentration 90 nM)
Summary of the method: as §1

[8] = test system: PPARg:RXRa 270nM:90nM, anti-RXR (NR concentration 270 nM, RXRa partner concentration 90 nM)
Summary of the method: as §1

[9] = test system: PPARg:RXRa 30nM:10nM, anti-RXR (NR concentration 30 nM, RXRa partner concentration 10 nM)
Summary of the method: as §1

[10] = test system: PPARg:RXRa 90nM:30nM, anti-RXR (NR concentration 90 nM, RXRa partner concentration 30 nM)
Summary of the method: as §1

[11] = test system: PPARg:RXRa DBDmut IVT, anti-RXR (DBD mutation: RXRa K156A/R161A, NR concentration 270 nM, RXRa partner concentration 90 nM)
Summary of the method: as §1

[12] = test system: PPARg:RXRa IVT, anti-PPARg (NR concentration 270 nM, RXRa partner concentration 90 nM)
Summary of the method: as §1

[13] = test system: PPARg DBDmut:RXRa IVT, anti-PPARg (DBD mutation: PPARg1 K132A/R137A, NR concentration 270 nM, RXRa partner concentration 90 nM)
Summary of the method: as §1

[14] = test system: PPARg DBDmut IVT, anti-PPARg (DBD mutation: PPARg1 K132A/R137A, NR concentration 270 nM)
Summary of the method: as §1

[15] = test system: PPARg homodimer (NR concentration 180 nM)
Summary of the method: as §1

[16] = test system: PXR:RXRa (NR concentration 270 nM, RXRa partner concentration 90 nM)
Summary of the method: as §1

[17] = test system: PXR homodimer (NR concentration 270 nM)
Summary of the method: as §1

[18] = test system: RARa:RXR (NR concentration 270 nM, RXRa partner concentration 90 nM)
Summary of the method: as §1

[19] = test system: RARa homodimer (NR concentration 270 nM)
Summary of the method: as §1

[20] = test system: RARb:RXRa (NR concentration 270 nM, RXRa partner concentration 90 nM)
Summary of the method: as §1

TCATATAGGTAAAGTTGAAAGTCGAACGATATGA
PBM binding z-score [1]: 0.231 | PBM binding z-score [2]: 0.886 | PBM binding z-score [3]: -0.186 | PBM binding z-score [4]: 0.68 | PBM binding z-score [5]: -0.123 | PBM binding z-score [6]: 2.11 | PBM binding z-score [7]: 1.9 | PBM binding z-score [8]: 3.23 | PBM binding z-score [9]: 3.72 | PBM binding z-score [10]: 3.52 | PBM binding z-score [11]: 3.68 | PBM binding z-score [12]: 2.66 | PBM binding z-score [13]: 1.6 | PBM binding z-score [14]: 1.18 | PBM binding z-score [15]: 0.5 | PBM binding z-score [16]: 0.661 | PBM binding z-score [17]: 0.0596 | PBM binding z-score [18]: 0.908 | PBM binding z-score [19]: 0.307 | PBM binding z-score [20]: 1.08

TCATATAGGAAAAAGGTGAAAGTCGGTGTGGTAA
PBM binding z-score [1]: 1.37 | PBM binding z-score [2]: 1.47 | PBM binding z-score [3]: -0.216 | PBM binding z-score [4]: 1.38 | PBM binding z-score [5]: -0.0192 | PBM binding z-score [6]: 2.87 | PBM binding z-score [7]: 3.05 | PBM binding z-score [8]: 5.37 | PBM binding z-score [9]: 5.19 | PBM binding z-score [10]: 5.73 | PBM binding z-score [11]: 2.92 | PBM binding z-score [12]: 1.79 | PBM binding z-score [13]: 1.1 | PBM binding z-score [14]: 0.104 | PBM binding z-score [15]: 1.49 | PBM binding z-score [16]: 0.859 | PBM binding z-score [17]: 0.327 | PBM binding z-score [18]: 1.63 | PBM binding z-score [19]: 1.43 | PBM binding z-score [20]: 1.57

TCTGGTTGGTCACGGAGGTCACACACGACGGGTA
PBM binding z-score [1]: 3.5 | PBM binding z-score [2]: 3.63 | PBM binding z-score [3]: 2.85 | PBM binding z-score [4]: 3.58 | PBM binding z-score [5]: 1.47 | PBM binding z-score [6]: 3.99 | PBM binding z-score [7]: 3.13 | PBM binding z-score [8]: 3.7 | PBM binding z-score [9]: 2.69 | PBM binding z-score [10]: 3.15 | PBM binding z-score [11]: 1.74 | PBM binding z-score [12]: 3.7 | PBM binding z-score [13]: 1.34 | PBM binding z-score [14]: 1.67 | PBM binding z-score [15]: 4.27 | PBM binding z-score [16]: 4.9 | PBM binding z-score [17]: 2.06 | PBM binding z-score [18]: 4.93 | PBM binding z-score [19]: 2 | PBM binding z-score [20]: 4

ACTAGTTGGTCAGCTCAGGTCACACACAATTCGG
PBM binding z-score [1]: 1.73 | PBM binding z-score [2]: 1.66 | PBM binding z-score [3]: 1.68 | PBM binding z-score [4]: 1.95 | PBM binding z-score [5]: 0.675 | PBM binding z-score [6]: 2.03 | PBM binding z-score [7]: 1.04 | PBM binding z-score [8]: 0.796 | PBM binding z-score [9]: -0.0327 | PBM binding z-score [10]: 0.521 | PBM binding z-score [11]: 1.24 | PBM binding z-score [12]: 2.1 | PBM binding z-score [13]: 0.448 | PBM binding z-score [14]: 1.3 | PBM binding z-score [15]: 1.64 | PBM binding z-score [16]: 3.54 | PBM binding z-score [17]: 0.961 | PBM binding z-score [18]: 2.58 | PBM binding z-score [19]: 1.11 | PBM binding z-score [20]: 2.7

GGAACGAGGGCATTCGAGTTGATAGCTTGGCGAT
PBM binding z-score [1]: 1.76 | PBM binding z-score [2]: 1.65 | PBM binding z-score [3]: -0.471 | PBM binding z-score [4]: 0.207 | PBM binding z-score [5]: -0.992 | PBM binding z-score [6]: 1.36 | PBM binding z-score [7]: 0.667 | PBM binding z-score [8]: 0.802 | PBM binding z-score [9]: -0.342 | PBM binding z-score [10]: 0.275 | PBM binding z-score [11]: 3.44 | PBM binding z-score [12]: 2.2 | PBM binding z-score [13]: -0.209 | PBM binding z-score [14]: -0.379 | PBM binding z-score [15]: -0.157 | PBM binding z-score [16]: 3.79 | PBM binding z-score [17]: 1.99 | PBM binding z-score [18]: 0.494 | PBM binding z-score [19]: -1 | PBM binding z-score [20]: 1.87

CGAACTAGGTCACCGGAAGGTCAAAGTCCGCATG
PBM binding z-score [1]: 6.15 | PBM binding z-score [2]: 5.95 | PBM binding z-score [3]: 4.65 | PBM binding z-score [4]: 5.17 | PBM binding z-score [5]: 0.515 | PBM binding z-score [6]: 6.04 | PBM binding z-score [7]: 9.75 | PBM binding z-score [8]: 7.7 | PBM binding z-score [9]: 5.33 | PBM binding z-score [10]: 7.57 | PBM binding z-score [11]: 7.98 | PBM binding z-score [12]: 8.54 | PBM binding z-score [13]: 0.875 | PBM binding z-score [14]: 0.855 | PBM binding z-score [15]: 8.74 | PBM binding z-score [16]: 5.95 | PBM binding z-score [17]: 2.08 | PBM binding z-score [18]: 7.52 | PBM binding z-score [19]: 2.97 | PBM binding z-score [20]: 5.2

AGTCAAAGTTCATCTAGGTAAAGTAAGATATGCT
PBM binding z-score [1]: 7.01 | PBM binding z-score [2]: 5.97 | PBM binding z-score [3]: 5.01 | PBM binding z-score [4]: 4.24 | PBM binding z-score [5]: 1.97 | PBM binding z-score [6]: 5.14 | PBM binding z-score [7]: 7.07 | PBM binding z-score [8]: 6.73 | PBM binding z-score [9]: 3.75 | PBM binding z-score [10]: 5.54 | PBM binding z-score [11]: 1.06 | PBM binding z-score [12]: 3.88 | PBM binding z-score [13]: 1.43 | PBM binding z-score [14]: 0.713 | PBM binding z-score [15]: 3.61 | PBM binding z-score [16]: 5.45 | PBM binding z-score [17]: 7.79 | PBM binding z-score [18]: 4.38 | PBM binding z-score [19]: 2.12 | PBM binding z-score [20]: 5.22
